In the library only some 21% were active in any assay of this set; here they are far more common.
Pf growth 48h = P. falciparum growth inhibition at 48 hours (one generation) | P. falciparum luciferase growth in erythrocytes, 48 h | Potency, µM (titrated, usually from 28.7 µM), inactives show at the highest dose activity change, negative = inhibition, most hits filed as inhibitors | hit rate 5.9% among 310,000; note: potency is the fitted concentration of half-maximal effect; % is set by controls: 0 for no effect and ±100 for the full control effect
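Luminescence readout; reporter = integrated firefly luciferase in P. falciparum. RBC culture at 2% hematocrit, 0.1% parasitemia final, 37 C/5% CO2; decreased signal taken as growth inhibition.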
HCV inhibitor = HCV inhibition. Huh7.5.1 HCVcc-Cre infection, luciferase reporter, 44 h. Potency, µM (highest dose often 41.8 µM), without a hit: at the highest dose activity change, negative = inhibition, hits mostly inhibitors. hit rate 3.4% among 340,000; note: potency is the fitted concentration of half-maximal effect; % is set by controls: 0 for no effect and ±100 for the full control effect
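Infectious HCV cell culture screen: compound-treated cells (1,000/well, pre-plated 4 h) are infected with HCVcc-Cre at roughly 0.5 moi and grown 44 h. Infection is quantified by luciferase signal after 15 min substrate incubation at room temperature.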
Cycloheximide cs = counter-screen hit for Shiga toxin inhibitors, cycloheximide. cell reporter, cycloheximide protein synthesis inhibition counterscreen. hit rate 12% among 300,000. AID 2314. max response, %; in the data active = max response mostly above about 13%, no sharp cut-off; inactive = mostly below about 14%; note: read at 38.3 µM for the half of the compounds with a filed dose; 0% is about no effect
Shiga toxin inh = blocks Shiga toxin action in Vero cells | Vero cells, Shiga toxin protein synthesis inhibition reporter | inhibition, % at 38.7 µM | hit rate 9.2% among 290,000; in the data active = inhibition mostly above about 28%, no sharp cut-off; inactive = mostly below about 43%; note: 0% is about no effect
HCMV inh = inhibitors of human cytomegalovirus; HFF cells, HCMV-luciferase reporter, 72 h; stronger effect = lower value; activity change, negative = inhibition, % at 57.5 µM; hit rate 4.5% among 410,000; AID 1259415; in the data active = activity change below about -60%; inconclusive = no clear call, values can overlap the other calls; inactive = above about -39%; note: % is set by controls: 0 for no effect and ±100 for the full control effect
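Compounds were evaluated in HFFs infected with an HCMV luciferase reporter virus (MOI 1 PFU/cell). Luciferase in lysates collected 72 h post infection served as the replication measure.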
Pf growth 96h = P. falciparum growth inhibition at 96 hour, primary screen for plastid delayed-death inhibitors; P. falciparum luciferase reporter growth, 96 h; Potency, µM (highest dose often 28.7 µM), for inactives: at the highest dose activity change, negative = inhibition, actives largely listed as inhibitors; hit rate 6.9% among 320,000; AID 504834; note: potency is the fitted concentration of half-maximal effect; % is set by controls: 0 for no effect and ±100 for the full control effect
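Delayed-death screen, second-generation endpoint: infected erythrocytes, 2% hematocrit, 0.05% parasitemia final; 96 hours at 37 C, 5% CO2; luciferase detection reagent; luminescence decrease equals reduced growth.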
The depositor's hits bear a star; i = inactive; ? = inconclusive; . = no result given; [ ] = dose if it differs, or a comment. Unless noted, calls come from the whole dose curve; as a rule, active = well fitted inhibition curve with a large enough effect; inconclusive = small, poorly fitted or top-dose-only effect, or another doubt; inactive = no such curve, though single readings can be large or run the other way.

SMILES	Pf growth 48h	HCV inhibitor	Cycloheximide cs	Shiga toxin inh	HCMV inh	Pf growth 96h
CN1C(=O)/C(=C\N2CCc3ccccc32)C(=O)NC1=S	24%	19%	13*	14	80	9.3µM*
Cc1cc(C)cc(NC(=O)C2CCN(C(=O)c3cnn(-c4ccccc4)c3-n3cccc3)CC2)c1	.	.	.	.	-2	.
COCCCNC(=S)N1CCN(S(=O)(=O)c2ccc(OC)cc2)CC1	?	-83%	-3	16	?	-14%
C/C(N)=C(/C#N)C(=O)CSc1ccc2c(c1)OCCO2	102%	8%	48*	98*	93	389%
O=C(N/N=C1\CC2CC=CC12)c1ccc(O)cc1 (stereo unspecified)	17%	1%	30*	51*	-28	?
Cc1ccc(C)c(S(=O)(=O)N2CCN(C(=O)c3ccc(-n4cncn4)c([N+](=O)[O-])c3)CC2)c1	?	?	.	.	-4	12µM*
CCc1nc2ccc(C(=O)Nc3cccc(OC)c3)cn2c1N(C)CCCc1ccccc1	.	.	.	.	0	.
COc1ccc(CCNC(=O)c2cc(COc3c(F)cccc3F)on2)c(OC)c1	6%	.	37*	70*	57	?
C=CCN1CCN(C(=O)c2ccc(-c3ccccc3)cc2)CC1	12%	5%	-3	-6	36	1.3µM*
CC(=O)Nc1ccc(NC(=O)COc2ccc(Cl)cc2Cl)cc1	-18%	-15%	26	39	-7	-19%
CCOc1ccc(NC(=O)c2ccc(NC(=O)COC(=O)Cc3ccc(OC)cc3)cc2)cc1	9%	-5%	18	60*	110	42%
CCOCCCn1c(=S)[nH]c2cc(C(=O)N3CCN(C4CCCCC4)CC3)ccc2c1=O	1%	?	-2	-8	50	5.2µM*
CC[C@]12c3[nH]c4cc(CCC(=O)N(C)C)ccc4c3CCN1C(=O)[C@@H](CC(=O)NCCc1ccccn1)C[C@@H]2C(=O)N1CCN(C(=O)C2CC2)CC1	.	-3%	.	.	18	.
COc1cc(/C=N/NC(=S)NCCc2ccccc2)cc(OC)c1OC	4%	-27%	-4	26	26	?
Cc1ccc(S(=O)(=O)n2ccc3cccnc32)cc1	?	-1%	-3	50	13	-19%
COc1cc(C(C)=O)ccc1OCC(O)CN1CCN(c2cc(C)cc(C)c2)CC1 (stereo unspecified)	-16%	13µM*	-4	1	12	?
Clc1cccc(Cl)c1/C=C/c1ccn[nH]1	9%	?	35*	67*	-33	10%
COc1ccc(NC(=O)c2ccccc2)cc1	i	0.56µM*	.	.	-18	146%
COc1ccc2nc(SCC(=O)Nc3ccc(S(=O)(=O)N4CCCC4)cc3)c(C#N)cc2c1	3.3µM*	?	-2	-9	?	?
N#Cc1nc(-c2ccc(OCc3ccc(Cl)cc3)cc2)oc1NCCCn1ccnc1	2.3µM*	13%	7	52	11	?
CCCOc1ccc(C2=NC(c3ccc(F)cc3)=Nc3ccc(OC)cc3N2)cc1	.	.	.	.	31	.
COc1cc(/C=C2\C(=O)N(c3ccccc3)N=C2C)ccc1Oc1ccc([N+](=O)[O-])cc1[N+](=O)[O-]	-17%	34%	15	-3	0	10µM*
COc1ccc(CC(=O)OCC(=O)N2CCCc3ccccc32)cc1	-8%	-5%	.	.	17	3%
Cc1ccccc1C(=O)N1CCC(C(=O)NC(C)c2ccc(-n3ccnc3)cc2)CC1 (stereo unspecified)	-27%	-26%	-1	-2	-24	?
Cc1ccccc1-c1nc2ccccc2c(=O)o1	.	.	.	.	6	.
SMILES	Pf growth 48h	HCV inhibitor	Cycloheximide cs	Shiga toxin inh	HCMV inh	Pf growth 96h
Cn1c(=O)c2cc(NC(=O)Nc3cccnc3)ccc2n1Cc1ccc(Cl)cc1	.	.	.	.	-97*	.
COc1cccc(-c2nnn(CC(=O)N3CCC(C)CC3)n2)c1	31%	-6%	10	14	53	?
CC(OC(=O)CC1Sc2ccccc2NC1=O)C(=O)NC1CCCC1 (stereo unspecified)	3%	12%	-4	-11	-23	-10%
Cc1ccc(C)c(CN2C(=O)c3ccccc3S(=O)c3ccc(C(=O)N4CCN(c5cccc(Cl)c5)CC4)cc32)c1 (stereo unspecified)	.	.	.	.	-32	.
COc1ccc(S(=O)(=O)N2CCN(C(=S)NCCc3ccccc3)CC2)cc1	4.1µM*	.	-1	-3	-1	?
Cc1ccc(OCCn2cc(/C=C(\C#N)C(=O)NCC3CCCO3)c3ccccc32)cc1C (stereo unspecified)	?	?	10	11	20	?
Cc1ccc(Cl)cc1N1CCN(C(=O)COc2cc(=O)n(C)c3ccccc23)CC1	.	.	.	.	-26	.

Source: PubChem BioAssay (National Center for Advancing Translational Sciences (NCATS))
